In test [1] the test system is F380Y. In words: modulators of BK channel variants, profiling panel, selectivity assay, cell-based, U2OS BacMam, thallium flux, beta subunits (AID 1259406;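 active = thallium flux through the channel raised or lowered by more than 3 SD from vehicle-only wells, actives on both sides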;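 also: initial slope of Thallos dye fluorescence rise after thallium is added; log ratio against the mean of 0.3% DMSO vehicle wells on the same plate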). Conditions: at 30 µM.
Test [2] has as its system F380Y/beta2Delta. Described as above. Particulars: at 30 µM.
The subject of test [3] is R275C. The description is as above. Particulars: at 30 µM.
In test [4] the test system is R275C/beta1. Described as above. Conditions: at 30 µM.
For test [5], the system named is R275C/beta2Delta. Described as above. Conditions: at 30 µM.
Test [6] concerns R275C/Slo1WT/beta2. Described as above. Conditions: at 30 µM.
Test [7] can be described thus: antimalarial activity against Dd2 strain (AID 2302;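 active = growth inhibition above 50% at the single 2 µM test dose, taken to imply half-maximal potency below 2 µM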;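 also: 0% = DMSO untreated growth and 100% = chloroquine plus artemisinin killed control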). Conditions: P. falciparum Dd2 in RBCs, LDH growth readout, 72 h; at 2 µM; stronger effect = higher value.
In test [8] the target is L-lactate dehydrogenase (Plasmodium falciparum (isolate CDC / Honduras)) (UniProt Q27743). In words: PfLDH activity inhibition – cell lysate, 3D7 strain, counter-screen for P. falciparum growth inhibition project (AID 2304).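 Also: 0% = vehicle and 100% = reference inhibitor.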 Conditions: P. falciparum 3D7 crude extract, LDH APAD/NBT absorbance; at 2 µM; stronger effect = higher value. For orientation: The purpose of a counterscreen is to sort out artefacts and off-target activity.

Test [9] in a line: inhibition of 3D7 malaria parasite growth – strain 3D7 (AID 2306).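 Also: 0% = DMSO wells and 100% = chloroquine plus artemisinin control wells.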 Particulars: P. falciparum 3D7 erythrocytic growth, LDH absorbance, 72 h; at 2 µM; stronger effect = higher value.
For test [10], the target named is Calcium-dependent protein kinase 1 (Plasmodium falciparum (isolate 3D7)) (UniProt P62344). Put plainly: PfCDPK1 kinase inhibitors, biochemical, TCAMS library (AID 1159585; cut-off not given, nearly all actives have IC50 up to about 0.98 µM;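 also: inhibitors leave more ATP so luminescence rises with inhibition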). Particulars: recombinant PfCDPK1, Kinase-Glo ATP depletion luminescence. For orientation: Kinase-Glo measures the ATP left after a reaction by luminescence.
Test [11] has as its target Plasmodium falciparum protein kinase 6 (PK6, PF3D7_1337100) (UniProt Q8IDW1). In words: PfPK6 kinase inhibitors, biochemical, TCAMS library (AID 1159586). Particulars: recombinant PfPK6, Kinase-Glo ATP depletion luminescence.
Test [12] addresses Protein kinase 7 (PK7), Plasmodium falciparum 3D7 (PF3D7_0213400) (UniProt Q7YTF7). In words: inhibition of Plasmodium PK7 catalytic activity – biochemical, TCAMS antimalarial set, Kinase-Glo luminescence (AID 1159587). Particulars: recombinant PfPK7, Kinase-Glo ATP depletion luminescence.
The target of test [13] is Calcium-dependent protein kinase 4 (Plasmodium falciparum (isolate 3D7)) (UniProt Q8IBS5). Put plainly: PfCDPK4 kinase inhibitors, biochemical, TCAMS library (AID 1159588; cut-off not given, nearly all actives have IC50 up to about 0.91 µM). Conditions: recombinant PfCDPK4, Kinase-Glo ATP depletion luminescence.
Test [14] can be described thus: HepG2 cytotoxicity, primary screen, cytotoxicity control for P. falciparum antimalarial project, cell-based, ATP luminescence (AID 2303;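 active = inhibition above 50%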;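 also: 0% = DMSO wells and 100% = digitonin-killed cells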). Conditions: HepG2 viability, 24-48 h, at 10 µM, stronger effect = higher value.
Test [15] can be described thus: liver-stage malaria parasite growth inhibition, primary screen, cell-based, HepG2, luciferase luminescence, HepG2 viability (AID 624349; in the data active = parasite load remaining mostly below about 12%, no sharp cut-off; inactive = mostly above about 10%;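 also: 100% = mean of DMSO negative control wells on the same plate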). Conditions: P. berghei liver stage in HepG2, luciferase luminescence, concentration not given here; parasite load remaining: stronger effect = lower value; viability: measured here: HepG2 viability without parasites.
Test [16] in a line: Cy5 fluorescence interference with SSB-bound oligo, artefact control for HCV NS3 helicase inhibitor project, biochemical, NIH Clinical Collection, E. coli SSB (AID 743268).
Test [17] concerns Hepatitis C virus NS3 helicase. Put plainly: HCV NS3 helicase inhibitors, primary screen, biochemical, fluorescence polarization, NIH Clinical Collection (AID 743270). Particulars: NS3 helicase binding to Cy5-dT15 DNA, stronger effect = higher value, concentration not given here.
Test [18] addresses Single-stranded DNA-binding protein (Escherichia coli (strain K12)) (UniProt P0AGE0). In words: E. coli SSB displacement from DNA, counter-screen for HCV NS3 helicase inhibitor project, biochemical, fluorescence polarization, NIH Clinical Collection (AID 743271; in the data active = inhibition above about 28%). Particulars: stronger effect = higher value, concentration not given here.
A short description of test [19]: fluorescence interference in NS3h assay format, artefact control for HCV NS3 helicase inhibitor project, biochemical, NIH Clinical Collection (AID 743272).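 Also: HCV NS3 helicase with a Cy5 labelled single stranded DNA probe.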 Particulars: fluorescence interference counterscreen, stronger effect = lower value.
A short description of test [20]: sensitizers of A549 cells to miR-34 induction, primary screen, imaging, A549 dox-inducible miR-34, nuclei and caspase counts (AID 1347080;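 active = compounds whose cell count with miR-34 switched on is under 0.7 times the count with it off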). Particulars: A549 miR-34 inducible, Hoechst nuclei count, 48 h.
Where [21] appears, read: stronger effect = lower value, cell number ratio, induced over uninduced.
[22] abbreviates: measured here: relative caspase fold change +Dox/-Dox.
Where [23] appears, read: measured here: total cells with miR-34 induction, stronger effect = lower value.
The mark [24] stands for this setting: measured here: total cells without miR-34 induction.

Structures are written as SMILES. “And” between values parts separate entries of the source, which are not always exact repeats. Equal values may be shown once. For some of these results: Measured potencies and affinities stand elsewhere. The source made the active and inactive calls. Unless noted, no rule for the calls is given here.

Chain of Protein kinase 7 (PK7), Plasmodium falciparum 3D7 (PF3D7_0213400) (Q7YTF7 1-343): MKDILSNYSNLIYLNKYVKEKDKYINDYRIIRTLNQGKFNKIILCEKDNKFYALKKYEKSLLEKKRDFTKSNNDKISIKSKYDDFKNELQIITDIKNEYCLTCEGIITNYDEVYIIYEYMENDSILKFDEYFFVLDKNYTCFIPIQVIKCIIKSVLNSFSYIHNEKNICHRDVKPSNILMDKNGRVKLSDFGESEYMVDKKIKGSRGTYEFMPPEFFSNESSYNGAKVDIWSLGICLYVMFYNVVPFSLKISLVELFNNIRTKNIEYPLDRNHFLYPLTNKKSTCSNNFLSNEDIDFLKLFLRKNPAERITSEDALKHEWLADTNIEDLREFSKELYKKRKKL
Chain of Plasmodium falciparum protein kinase 6 (PK6, PF3D7_1337100) (Q8IDW1 1-305): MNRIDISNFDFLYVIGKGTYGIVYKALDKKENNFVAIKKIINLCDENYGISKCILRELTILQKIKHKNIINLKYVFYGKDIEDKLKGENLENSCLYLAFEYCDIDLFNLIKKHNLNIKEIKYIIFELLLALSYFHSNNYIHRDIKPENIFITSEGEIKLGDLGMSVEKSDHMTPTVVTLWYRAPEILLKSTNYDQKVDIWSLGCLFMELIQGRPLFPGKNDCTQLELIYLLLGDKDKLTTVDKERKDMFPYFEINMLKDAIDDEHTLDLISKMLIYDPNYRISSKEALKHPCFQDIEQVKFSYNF
Chain of L-lactate dehydrogenase (Plasmodium falciparum (isolate CDC / Honduras)) (Q27743 whole entry, looked up): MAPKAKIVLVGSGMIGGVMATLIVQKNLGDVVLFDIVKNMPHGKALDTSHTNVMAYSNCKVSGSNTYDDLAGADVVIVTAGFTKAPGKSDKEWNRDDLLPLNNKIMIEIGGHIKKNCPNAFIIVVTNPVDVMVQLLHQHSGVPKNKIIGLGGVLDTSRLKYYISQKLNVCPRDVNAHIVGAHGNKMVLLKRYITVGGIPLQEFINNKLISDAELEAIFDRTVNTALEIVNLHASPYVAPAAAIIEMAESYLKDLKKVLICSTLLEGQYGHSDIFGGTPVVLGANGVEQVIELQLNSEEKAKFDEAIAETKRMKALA
Chain of Calcium-dependent protein kinase 1 (Plasmodium falciparum (isolate 3D7)) (P62344 whole entry, looked up): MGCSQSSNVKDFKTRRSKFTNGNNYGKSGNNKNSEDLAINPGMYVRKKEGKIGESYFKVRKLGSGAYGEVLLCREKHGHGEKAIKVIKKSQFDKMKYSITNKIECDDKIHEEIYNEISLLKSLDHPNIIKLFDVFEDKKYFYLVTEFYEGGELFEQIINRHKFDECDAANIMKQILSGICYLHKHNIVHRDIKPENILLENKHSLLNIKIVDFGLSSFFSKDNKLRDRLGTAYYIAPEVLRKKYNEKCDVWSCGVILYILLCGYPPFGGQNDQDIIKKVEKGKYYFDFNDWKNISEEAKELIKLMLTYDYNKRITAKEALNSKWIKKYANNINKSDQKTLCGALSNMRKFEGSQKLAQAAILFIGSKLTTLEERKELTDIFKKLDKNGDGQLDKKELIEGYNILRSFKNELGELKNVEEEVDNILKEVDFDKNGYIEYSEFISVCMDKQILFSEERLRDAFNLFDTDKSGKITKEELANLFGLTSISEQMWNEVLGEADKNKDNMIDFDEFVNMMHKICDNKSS
Chain of Calcium-dependent protein kinase 4 (Plasmodium falciparum (isolate 3D7)) (Q8IBS5 whole entry, looked up): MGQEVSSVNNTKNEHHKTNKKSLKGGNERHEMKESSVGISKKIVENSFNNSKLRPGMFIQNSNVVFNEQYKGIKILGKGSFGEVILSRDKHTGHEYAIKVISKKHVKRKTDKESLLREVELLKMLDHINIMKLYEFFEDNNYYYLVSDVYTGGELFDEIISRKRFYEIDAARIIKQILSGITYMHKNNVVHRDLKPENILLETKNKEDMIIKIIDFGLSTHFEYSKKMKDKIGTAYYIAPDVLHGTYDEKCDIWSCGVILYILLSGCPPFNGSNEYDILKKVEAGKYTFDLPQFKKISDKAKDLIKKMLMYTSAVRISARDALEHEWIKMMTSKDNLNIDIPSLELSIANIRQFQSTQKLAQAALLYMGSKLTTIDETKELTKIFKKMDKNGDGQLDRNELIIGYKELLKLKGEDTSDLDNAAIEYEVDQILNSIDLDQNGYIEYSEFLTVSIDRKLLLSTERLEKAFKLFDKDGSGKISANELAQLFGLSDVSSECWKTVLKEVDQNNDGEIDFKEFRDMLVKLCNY

For the compound `N#CC(C#N)=Cc1cccnc1`, the log fold change Tl+ flux in test [1] was 0.00869 (inactive); in test [2], -0.0117 (inactive); in [3] it was -0.0132 (inactive); in test [4], -0.0358 (inactive); in test [5] it was -0.0205 (inactive); in [6] it was -0.0203 (inactive).
By inhibition is commonly meant the relative decrease from the control value, in per cent. Regarding `NC(N)=NC(=O)Nc1ccc([N+](=O)[O-])c(Cl)c1`, the growth inhibition is 12% (inactive) in [7] and 90% (active) in [9]. Also, the inhibition in [8] is -10% (inactive). The result in test [10], in test [11], in test [12] and in test [13] was inactive.
In the case of `CN(c1ccnc(Nc2ccc(CS(C)(=O)=O)cc2)n1)C1CCN(Cc2ccccc2)CC1`, the growth inhibition in test [7] is 9% (inactive); in test [9], 83% (active). Further, the inhibition in [14] is 10% (inactive); in test [8] it was 1% (inactive). Further, the result in [10], in test [11], in test [12] and in [13] was inactive.
For `CCCCCC(C)C(C)c1cc(O)c2c3c(c(=O)oc2c1)CN(Cc1ccccc1)CC3` (centres undefined), the results for the growth inhibition in test [7] and in test [9] were 47% (inactive) and 99% (active), respectively. The inhibition in test [14] is 4% (inactive); in test [8] it was -2% (inactive). Moreover, the result in test [10], in test [11], in [12] and in [13] was inactive.
`CC[C@H]1CN2CC[C@H]1C[C@H]2[C@H](O)c1cc(-c2ccc(SC)cc2)nc2ccc(OC)cc12`: the growth inhibition in test [7] was 99% (active); in test [9], 98% (active). In addition, the figures for the inhibition in test [14] and in [8] were 9% (inactive) and -1% (inactive), respectively. In addition, the outcome in test [10], in test [11], in test [12] and in test [13] was inactive.
On to `Cc1csc2sc(C=C(C#N)C#N)c(C)c12`, for which the log fold change Tl+ flux was 0.0324 (inactive) in test [1]; 0.0231 (inactive) in test [2]; 0.0225 (inactive) in test [3]; 0.0369 (inactive) in test [4]; 0.00343 (inactive) in test [5]; 0.0163 (inactive) in test [6].
As usually defined, the viability is a read-out of living cells in per cent, often relative to untreated cells. For `NCCc1ccccn1`, in [15], the parasite load remaining is 52.1% (inactive). Also, the viability in test [15] amounted to 95.2%. In addition, the fluorescence ratio in [16] and in test [19] was 1 (inactive) throughout. Also, the inhibition in test [17] was -1.19% (inactive); in test [18], -1.64% (inactive). Moreover, the fold change in [20] (stronger effect = lower value) is 1.03 (inactive); in [20] (setting [21]), 1.05 (inactive); in test [20] (setting [22]), 1.57 and 1.54. Moreover, the cell count in test [20] (setting [23]) was 10400 and 8860; in test [20] (setting [24]), 10100 and 8480. The log fold change Tl+ flux is -0.0264 (inactive) in test [1]; -0.0265 (inactive) in [2]; -0.0283 (inactive) in [3]; -0.0664 (inactive) in test [4]; -0.0248 (inactive) in [5]; -0.0103 (inactive) in test [6].
Turning to `c1cncc(C2CCCN2)c1` (centres undefined), the parasite load remaining in test [15] was 96.8% (inactive). In addition, in test [15], the viability was found to be 74.2%. Further, the results for the fluorescence ratio in test [16] and in [19] were 1.01 (inactive) and 0.95 (inactive), respectively. Also, the inhibition in [17] is -1.98% (inactive); in test [18], -1.64% (inactive). Also, the results for the fold change in test [20] (stronger effect = lower value) and in [20] (setting [22]) were 0.916 (inactive) and 2.18, respectively. For the same compound, the cell count in test [20] (setting [23]) turned out to be 9590; in test [20] (setting [24]), 10500.
For the compound `Oc1cc2c(cc1O)[C@H]1c3ccccc3CN[C@@H]1CC2`, the parasite load remaining in [15] is 31.6% (inactive). Also, the viability in test [15] came out at 68.7%. Moreover, the fluorescence ratio in [16] is 0.94 (inactive); in test [19], 0.91 (inactive). In addition, the inhibition was -5.46% (inactive) in test [17] and -4.33% (inactive) in test [18]. Besides, the fold change was 0.969 (inactive) in test [20] (setting [21]) and 0.736 in [20] (setting [22]). The cell count in test [20] (setting [23]) was determined as 8740; in test [20] (setting [24]), 9020. Further, the log fold change Tl+ flux in [1] was -0.103 (inactive); in test [2], -0.0567 (inactive); in [3], -0.0506 (inactive); in test [4], 0.0796 (active); in [5], 0.137 (active); in test [6] it was 0.0271 (inactive).
For `Cc1ccc(-c2nc3ccc(C)cn3c2CC(=O)N(C)C)cc1`, the parasite load remaining in [15] was 37% (inactive) and 120% (inactive). Moreover, in test [15], the viability was 80.3% and 64.4%. Further, the results for the fluorescence ratio in test [16] and in [19] were 1.04 (inactive) and 1.01 (inactive), respectively. In addition, the inhibition in test [17] was -1.98% (inactive); in test [18], -2.41% (inactive). The fold change is 0.956 (inactive) in test [20] (stronger effect = lower value) and 2.59 in test [20] (setting [22]). For the same compound, the results for the cell count in test [20] (setting [23]) and in [20] (setting [24]) were 9130 and 9550, respectively. Moreover, the log fold change Tl+ flux in test [1] was -0.0187 (inactive); in [2], 0.00568 (inactive); in test [3], -0.0227 (inactive); in test [4], -0.0502 (inactive); in test [5], -0.00561 (inactive); in test [6] it was 0.00818 (inactive).
For `CC[C@@H]1/C=C/C=C/C[C@H](C)[C@@H](O)[C@](C)(O)C(=O)[C@H](C)[C@@H](O)[C@H](C)C(=O)[C@H](C)[C@@H](O)[C@H](C)/C=C/C(=O)O[C@H]2[C@@H](C)[C@@H](CC1)O[C@@]1(CC[C@@H](C)[C@@H](C[C@H](C)O)O1)[C@@H]2C`, the fold change in [20] (stronger effect = lower value) is 0.872 (inactive); in test [20] (setting [22]), 0.921. Besides, the cell count in test [20] (setting [23]) was determined as 989; in [20] (setting [24]) it was 1130.
For the compound `NC(=NCc1ccc(Cl)cc1)SCCCc1cnc[nH]1`, the parasite load remaining in test [15] was 42% (inactive). For the same compound, the viability in [15] amounted to 63.6%. For the same compound, the fluorescence ratio in test [16] and in test [19] was 0.97 (inactive) each time. Besides, the inhibition in test [17] is -2.84% (inactive); in [18], 0.39% (inactive). In addition, the fold change is 0.914 (inactive) in test [20] (stronger effect = lower value); 0.963 (inactive) in test [20] (setting [21]); 0.654 and 0.836 in test [20] (setting [22]). For the same compound, the cell count in [20] (setting [23]) is 8670 and 7970; in [20] (setting [24]), 9480 and 8280.
Take `Oc1ccc2c3c1OC1C(O)CC[C@@]4(O)[C@@H](C2)N(CC2CCC2)CC[C@]314` (some centres undefined): the parasite load remaining in test [15] was 133% (inactive). Also, the viability in test [15] came out at 141%. Also, the figures for the fluorescence ratio in test [16] and in test [19] were 0.97 (inactive) and 0.88 (inactive), respectively. The inhibition in test [17] is -1.98% (inactive); in [18] it was 9.14% (inactive).
On to `CC[C@@H](C(N)=O)N1CCCC1=O`, for which the parasite load remaining in test [15] is 91.8% (inactive) and 41.8% (inactive). In addition, the viability in test [15] was 70% and 106%. The fluorescence ratio in [16] is 1.01 (inactive); in [19], 1.02 (inactive). Further, the inhibition was 7.52% (inactive) in test [17] and 9.91% (inactive) in test [18]. In addition, the fold change was 1.08 (inactive) and 0.876 (inactive) in [20] (stronger effect = lower value); 1.59 and 0.289 in test [20] (setting [22]). The cell count in test [20] (setting [23]) is 11300 and 10400; in [20] (setting [24]), 10400 and 11900. For the same compound, the log fold change Tl+ flux in test [1] is -0.0178 (inactive); in test [2] it was -0.0158 (inactive); in test [3], 0.037 (inactive); in test [4], -0.0285 (inactive); in test [5], -0.00577 (inactive); in test [6], -0.0311 (inactive).

Values taken from PubChem BioAssay.
